Assay results as given in PubChem BioAssay (Tox21).
Values joined by “and” are separate entries in the source; they are usually repeats but may differ in a detail not shown here. Identical values can stand only once. Results filed as inconclusive are left out. A call without a number means that no potency is given here. Active and inactive are the calls of the source. Calls follow the shape of the dose curve; as a rule, active = well fitted activation curve with a large enough effect in the repeat runs; inconclusive = weak or mixed curves, or effect the other way; inactive = no such curve, though single readings can be large or run the other way.

Experiment: qHTS assay to identify small molecule agonists of the estrogen related receptor signaling pathway with the pleiotropic PPARgamma coactivator (PGC) from Tox21 10K library (AID 1224842); also: nearly all actives have a fitted effect of over 15% in size
Details: PGC/ERR reporter cell line, luciferase ONE-Glo, 18 h; series mostly up to 92.4 µM; activation: at the top concentration
Excerpt: National Center for Advancing Translational Sciences [NCATS] NIH Chemical Genomics Center [NCGC] U.S. Environmental Protection Agency [EPA] National Institutes of Environmental Health Sciences [NIEHS] National Toxicology Program [NTP] Assay overview: Estrogen related receptors (ERRs), the first orphan nuclear receptors discovered, play an important role in the control of cellular energy metabolism. ERRs are required for high-energy production in response to the environmental challenges. The pleiotropic PPARgamma coactivator (PGC) is a major partner of ERR and a key regulator in energy homeostasis. Together they have been implicated in the etiology of metabolic disorders such as Type 2 diabetes and metabolic syndrome. ERR-alpha was also identified as an adverse marker for breast cancer progression; ERR-alpha-positive tumors have a poor prognosis. To screen and to identify environmental compounds that perturb the PGC/ERR signaling pathways could provide valuable information for potential therapeutic or preventive measures in the treatment of metabolic disease. For identifying PGC/ERR agonists, PGC/ERR cell line (provided by NTP) has been used to screen Tox21 10K library.
Assay Protocol Summary: The PGC/ERR cells were dispensed at 2,000 cells/5 ul/well in 1536-well white plates using a Multidrop dispenser. After the assay plates were incubated at a 37 C/5% CO2 incubator for 6 hours, 23 nL of compounds dissolved in DMSO, positive and negative controls or DMSO only was transferred to the assay plate by a pin tool. The plates were incubated at 37 C for 18 hours. 4 ul/well of One-Glo reagent was added into the assay plates using a Flying Reagent Dispenser. After 30-minute incubation at room temperature, the luminescence intensity in the plates was measured using a ViewLux plate reader.
Potency is read from the fitted curve at half-maximal effect.

Row | SMILES | Potency | activation
1 | Oc1cccc(O)c1 | inactive | –
2 | OC[C@@H](O)[C@@H](O)[C@H](O)[C@H](O)CO | inactive | –
3 | O=C(OCc1ccccc1)c1ccccc1 | inactive | –
4 | OCCCc1ccccc1 | inactive | –
5 | NC(=O)N/N=C/c1ccc([N+](=O)[O-])o1 | inactive | –
6 | CCCCCCCC(=O)OCC(O)CO (stereo not given) | inactive | –
7 | CCCCOCCOCCOC(C)=O | inactive | –
8 | CCN(CC)CCOC(=O)c1ccc(N)cc1 | inactive | –
9 | O=C(O)CCCCC1CCSS1 (stereo not given) | inactive | –
10 | Cc1cccc(C)c1O | inactive | –
11 | CN(C)C=O | inactive | –
12 | O=C1CCCCCN1 | inactive | –
13 | C[C@]12CC[C@@H]3c4ccc(O)cc4C[C@@H](CCCCCCCCCS(=O)CCCC(F)(F)C(F)(F)F)[C@H]3[C@@H]1CC[C@@H]2O (stereo not given in full) | inactive | –
14 | CO[C@H]1C=CO[C@@]2(C)Oc3c(C)c(O)c4c(O)c(c(/C=N/N5CCN(C)CC5)c(O)c4c3C2=O)NC(=O)/C(C)=C\C=C[C@H](C)[C@H](O)[C@@H](C)[C@@H](O)[C@@H](C)[C@H](OC(C)=O)[C@@H]1C | inactive | –
15 | COC(=O)c1ccc(C=O)cc1 | inactive | –
16 | C=C(C)OC(C)=O | inactive | –
17 | CC1(C)O[C@@H]2[C@@H](CO[C@@]3(COS(N)(=O)=O)OC(C)(C)O[C@@H]23)O1 | inactive | –
18 | Cc1ccc(O)c(-n2nc3ccccc3n2)c1 | 27.1 µM (active) and 8.63 µM (active) and 11.9 µM (active) | –
19 | CC(C)Cc1ccc(C(C)C(=O)O)cc1 (stereo not given) | inactive | –
20 | CCOC(=O)C(C)(C)Oc1ccc(Cl)cc1 | inactive | –
21 | O=C(O)CN(CC(=O)O)CC(=O)O | inactive | –
22 | CC(C)CC(C)CC(O)CC(C)C (stereo not given) | inactive | –
23 | CCCCCCCCOc1ccc(C(=O)c2ccccc2)c(O)c1 | inactive | –
24 | COC1=CC(=O)C[C@@H](C)[C@]12Oc1c(Cl)c(OC)cc(OC)c1C2=O | inactive | –
25 | C=CCOC(=O)CC(C)C | inactive | –
26 | Cc1cccc2ccccc12 | inactive | –
27 | COC(=O)C1CCC(C(=O)OC)CC1 (stereo not given) | inactive | –
28 | O=c1cc[nH]c(=O)[nH]1 | inactive | –
29 | CCCCNC(=O)NS(=O)(=O)c1ccc(N)cc1 | inactive | –
30 | C=C(C)C(N)=O | – | 2.07% (inactive)
